According to PubChem BioAssay AID1063 (University of Pittsburgh Molecular Library Screening Center, 2008):
In all, about 200,000 compounds went through this assay and about 18,000 (9%) were called active. No stated cut-off is given here; in the data, active means inhibition above about 50%; inactive means the rest. For the sample, actives were picked, then their nearest neighbours and some compounds at random.

Test: antileishmanial activity against promastigotes – primary screen (AID 1063);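 further: promastigotes grown with compound for 44 hours at 28 °C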
Conditions: Leishmania major promastigotes, resazurin fluorescence viability; at 10 µM; active compounds read high

| SMILES | inhibition |
| --- | --- |
| Cc1cccc(N2CCN(C(=O)c3ccccc3NC(=O)C3CCCCC3C(=O)O)CC2)c1 (stereo not given) | -7.46% (inactive) |
| CC(Nc1nc(N2CCOCC2)nc2ccccc12)c1ccccc1 (stereo not given) | 54.2% (active) |
| N#C/C(=C\c1ccc(-c2cccc([N+](=O)[O-])c2)o1)C(=O)NCCN1CCOCC1 | 17.4% (inactive) |
| CCCc1[nH]nc2c1C(C1CC=CCC1)C(C#N)=C(N)O2 (stereo not given) | 66.6% (active) |
| COc1ccc(/C=N/NC(=O)c2cccc(C(F)(F)F)c2)cc1 | 12% (inactive) |
| NC(=O)Cc1nc2scc(-c3ccc(Cl)cc3)c2c(=O)[nH]1 | 5.26% (inactive) |
| Cc1cccc(C)c1NC(=O)Nc1ccccc1-n1ccnc1 | -5.13% (inactive) |
| CCCC1=Nc2cc(C(=O)NCc3ccco3)ccc2Sc2ccccc21 | 91.3% (active) |
| N#Cc1ccc(-c2ccc(F)cc2)nc1Sc1ccccc1 | -13% (inactive) |
| Cc1c(NC(=O)CSc2cccc3cccnc23)c(=O)n(-c2ccccc2)n1C | 44.5% (inactive) |
| CCCCN(C(=O)/C=C/c1ccco1)c1c(N)n(CC(C)C)c(=O)[nH]c1=O | -4.4% (inactive) |
| CC(C)(C)c1csc(NC2=NS(=O)(=O)c3ccccc32)n1 | -6.96% (inactive) |
| CCCSC(=S)NC1CCS(=O)(=O)C1 (stereo not given) | 100% (active) |
| Cc1cc2nc(C(F)(F)F)cc(-c3cccs3)n2n1 | 2.4% (inactive) |
| O=C(Nc1ccccc1Cl)/C(Cl)=C(\Cl)S(=O)c1ccccc1 (stereo not given) | 101% (active) |
| O=C(Nc1ccccc1C(=O)N1CCCCCC1)c1ccccc1Cl | 4.51% (inactive) |
| Cc1noc(C)c1COc1cccc(C(=O)Nc2cccnc2)c1 | 4.43% (inactive) |
| O=S(=O)(c1ccccc1)c1nc(-c2ccccc2F)oc1NCc1cccnc1 | 0.99% (inactive) |
| Cc1ccc(N2NC(=O)/C(=C/C=C/c3ccco3)C2=O)cc1C | 15.2% (inactive) |
| N#Cc1c(NC(=O)C2CCCO2)sc2c1CCCCC2 (stereo not given) | 0.81% (inactive) |
| O=C(/C=C/c1ccc(Cl)cc1Cl)c1cccnc1 | 100% (active) |
| COc1cc([N+](=O)[O-])ccc1NC(=S)N1CCN(c2ccccn2)CC1 | -4.39% (inactive) |
| COc1ccc(C(CCN(Cc2ccc(OC)c(OC)c2)C(=O)CCl)c2ccccc2)cc1 (stereo not given) | 100% (active) |
| Cc1ccc(S(=O)(=O)NCCN2CCOCC2)cc1C | -7.43% (inactive) |

| SMILES | inhibition |
| --- | --- |
| O=C(CN1C(=O)c2cccc3cccc(c23)C1=O)N1CCCCC1 | 89.8% (active) |
| CC(C)c1ccc(/C=C/C(=O)NNC(=O)c2cccnc2)cc1 | -0.93% (inactive) |
| COc1ccc(Br)cc1/C=N/NC(=O)c1cccc(S(=O)(=O)N2CCOCC2)c1 | 14.1% (inactive) |
| CSc1ccc(/C=N\NC(=O)COc2ccc(Cl)cc2Br)cc1 | -9.17% (inactive) |
| O=C(O)[C@@H]1CCCN1c1ncnc2sc3c(c12)CCC3 | -0.86% (inactive) |
| COc1ccccc1CNC(=O)C1Cc2ccccc2C(=O)O1 (stereo not given) | -1.31% (inactive) |
| Cn1cc([N+](=O)[O-])c(C(=O)Nc2cnn(Cc3ccc(F)cc3)c2)n1 | 98.6% (active) |
| CN(CC(=O)Nc1ccccc1[N+](=O)[O-])Cc1ccc(Br)cc1 | 5.69% (inactive) |
| CCN(CC)S(=O)(=O)c1ccc2[nH]cc(C(=O)NCCc3ccccc3)c(=O)c2c1 | 7.93% (inactive) |
| CCC(=O)c1ccc(OCC(O)CN2CCN(c3cccc(C(F)(F)F)c3)CC2)cc1 (stereo not given) | 13.7% (inactive) |
| Cc1cccc(C)c1NC(=O)CSc1nnc(-c2ccccc2)n1Cc1ccc2c(c1)OCO2 | 53.4% (active) |
| COc1ccc(CC(=O)Nc2ccc(C(=O)NC(C)(C)C)cc2)cc1 | -5.15% (inactive) |
| Cc1cc(C)cc(OCC(=O)Nc2nc3ccc([N+](=O)[O-])cc3s2)c1 | -2.84% (inactive) |
| COc1ccc(-c2nn(-c3ccccc3)cc2CN2CCCO2)c(F)c1 | 13% (inactive) |
| O=C(CCCCn1c(=O)[nH]c2ccccc2c1=O)NCc1ccc2c(c1)OCO2 | 4.03% (inactive) |
| CCNS(=O)(=O)c1ccc(NC(=O)Nc2cccc(C(F)(F)F)c2)cc1 | 31.4% (inactive) |
| Cc1ccc(Nc2nc(CSc3nnc(-c4ccncc4)n3-c3ccccc3C)cs2)cc1 | 28.5% (inactive) |
| O=C(O)c1ccc2c3c(cccc13)C(=O)N(OS(=O)(=O)c1ccccc1)C2=O | -8.08% (inactive) |
| COc1cccc(Nc2nnc(SCC(=O)N3CC(C)OC(C)C3)s2)c1 (stereo not given) | 51.2% (active) |
| COc1cc(SC)ccc1C(=O)NCCOc1ccccc1Cl | 1.79% (inactive) |
| O=C(CCCc1ccccc1)NCc1ccccc1 | -8% (inactive) |
| C/C(N)=C(/C#N)C(=O)COC(=O)c1cc(-c2ccccc2)nc2ccc(Br)cc12 | -4.87% (inactive) |
| Clc1cccc(-c2nc(NCC3CCCO3)c3ccccc3n2)c1 (stereo not given) | 76.4% (active) |
| CC(=O)n1cc([C@@H]2C=C(C(=O)N3CCN(Cc4ccc5c(c4)OCO5)CC3)O[C@H](OCc3ccc(CO)cc3)C2)c2ccccc21 | 78.9% (active) |

| SMILES | inhibition |
| --- | --- |
| Cc1cc(C(=O)NNC(=O)c2cccc(S(=O)(=O)N3CCOCC3)c2)c2ccccc2n1 | -9.98% (inactive) |
| COc1ccc(NC(=O)c2c(C)oc3c2CCCC3)cc1 | -5.6% (inactive) |
| COCCn1c(SCC(=O)Nc2ccc3c(c2)CCC3)nc2ccccc2c1=O | 59.6% (active) |
| COc1ccc(NC(=O)CSc2nc(C)cs2)cc1 | 8.18% (inactive) |
| CC(=O)Nc1ccc(CN2CCN(Cc3ccc(F)c(F)c3)C(CCO)C2)cc1 (stereo not given) | 6.71% (inactive) |
| COc1ccc(CCN=C2SCC(=O)N2Cc2ccccc2)cc1OC | 20.8% (inactive) |
| COc1cccc(/C=N/Nc2ncc(C(F)(F)F)cc2Cl)c1O | 28.2% (inactive) |
| CC(C)(C)n1nnnc1C(c1cccs1)N(Cc1cccnc1)CC1CCCO1 (stereo not given) | 18.7% (inactive) |
| Cc1ccc(-c2csc(NNC(=O)c3ccccc3)n2)cc1 | 16.8% (inactive) |
| CCc1nnc(NS(=O)(=O)c2ccc(N=Cc3c(C)[nH]n(-c4ccc(C)cc4)c3=O)cc2)s1 | -3.52% (inactive) |
| COc1ccc(OCC(O)CNC(=O)Nc2ccc(Cl)cc2)cc1 (stereo not given) | -4.73% (inactive) |
| O=C(c1ccccc1Oc1ccccc1)N1CCN(c2ccc(F)cc2)CC1 | 10.2% (inactive) |
| O=C(Cn1nnc2ccccc2c1=O)NCc1ccc(Cl)cc1 | -4.83% (inactive) |
| O=C(NCCCN1CCCCCC1)c1ccc(N2CCCC2=O)cc1 | 0.31% (inactive) |
| CCOC(=O)N1CCN(CC(=O)Nc2ccc(F)cc2)CC1 | -5.71% (inactive) |
| Cc1ccc2cc(C#N)c(NCCNC(=S)NCCCN3CCOCC3)nc2c1 | 1.99% (inactive) |
| CCOC(=O)CSc1nc(C)cc2c1C(=O)OC2 | 3.71% (inactive) |
| CCCCNCc1ccc(SC)cc1 | 76.3% (active) |
| Fc1ccc(CNCc2ccc(Br)cc2)cc1 | 84.8% (active) |
| O=C1N/C(=N\N=C\c2ccco2)SC1Cc1ccc(F)cc1 (stereo not given) | -16.9% (inactive) |
| Cc1ccc(NC(=O)Nc2ccc3oc(C)nc3c2)cc1 | 2.15% (inactive) |
| OCC1(CCOc2ccccc2)CCN(Cc2cn[nH]c2-c2ccccc2)CC1 | -2.84% (inactive) |
| Cc1cc(C)nc(N2CCC(C(=O)Nc3ccc4c(c3)OCCO4)CC2)n1 | -3.98% (inactive) |
| COC(=O)COc1ccc(S(=O)(=O)N2CCOCC2)cc1 | -7.05% (inactive) |

| SMILES | inhibition |
| --- | --- |
| COc1cc(OC)cc(C(=O)NCCSCc2ccco2)c1 | -3.35% (inactive) |
| Cc1nc2ccccc2c2oc(C(=O)NCCCN3CCC(C)CC3)cc12 | 24% (inactive) |
| COc1ccc(C/C(C)=N/NC(=O)c2ccncc2)cc1 | -6.69% (inactive) |
| O=C(Nc1ccccc1)Nc1ccccc1C(=O)NCc1ccco1 | 4.53% (inactive) |
| COc1ccc(NS(=O)(=O)c2ccc(NC(=S)NC(=O)CC(C)C)cc2)cc1 | 96.7% (active) |
| CCOc1cccc(SCc2noc(C(=O)NC(C)C)c2C(=O)O)c1 | -11.1% (inactive) |
| O=C(CCC1CCCN(C(=O)Cc2ccc(F)cc2)C1)N1CCN(c2ccccn2)CC1 (stereo not given) | 0.87% (inactive) |
| CCCNCc1cc(OCC)c(OCC(=O)Nc2ccccc2)cc1Br | 33.5% (inactive) |
| COc1ccccc1N(CC(=O)Nc1ccc(C(F)(F)F)cc1)S(C)(=O)=O | 1.92% (inactive) |
| CCN(CC)C(=O)C(=O)c1cn(CC(=O)NCc2ccc3c(c2)OCO3)c2ccccc12 | -5.27% (inactive) |
| COc1cccc2c1OCC(CN1CCN(C3CCCCC3)C(CCO)C1)=C2 (stereo not given) | 11.6% (inactive) |
| COc1cc2[nH]c(=O)n(Cc3ccc(C(=O)NC4CCN(Cc5ccccc5)CC4)cc3)c(=O)c2cc1OC | -5.05% (inactive) |
| O=C(O)c1ccc(NC(=O)c2cn(-c3ccccc3)nc2-c2ccc(Cl)cc2)cc1 | -2.74% (inactive) |
| CC(C)(C)NCc1cc(Br)ccc1OC1CCCC1 | 15.5% (inactive) |
| CN(CC#CCC(c1ccccc1)c1ccccc1)C(C)(C)C | 100% (active) |
| O=C(C1CC1)N1N=C2CCCCC2C1(O)C(F)(F)F (stereo not given) | -9.92% (inactive) |
| O=C1NC2(CCCCCC2)C(=O)N1CCS(=O)(=O)Oc1ccccc1 | -10.5% (inactive) |
| CC(C)(C)C(=O)Cn1c(NCCO)nc2ccccc21 | -7.58% (inactive) |
| CCOc1ccccc1C1CC(c2cccc(NS(C)(=O)=O)c2)=NN1C(=O)c1ccccc1 (stereo not given) | 2.04% (inactive) |
| c1ccc2c(c1)C(=NC1CCCCC1)NC2=NC1CCCCC1 | 100% (active) |
| CCN(C(=O)COC(=O)c1cc(S(=O)(=O)N2CCc3ccccc32)ccc1OC)C1CCS(=O)(=O)C1 (stereo not given) | -4.24% (inactive) |
| CCN1CCN(C(C(=O)NC2CCCC2)c2cc3c(cc2[N+](=O)[O-])OCO3)CC1 (stereo not given) | -2.85% (inactive) |
| Cc1cccc(NC(=O)/C(=C\c2ccco2)NC(=O)c2ccccc2)c1 | 3.51% (inactive) |
